Each molecule was assayed against AMP-activated protein kinase, AMPK (Homo sapiens) (UniProt P54646+O43741+P54619+Q9UGJ0+Q9Y478+Q13131+Q9UGI9) (assay: AMP-dependent Kinase enzyme assay. An in vitro enzyme assay that detects ADP turnover that is directly proportional to AMPK activity. This uses naive AMPK that is activated during the assay with MK-8722). Conditions: 30 µM.
Type: functional
Parameters: scale not given: direction of the effect not stated beside the values

Compound	Percent Effect [%]
Cc1ccc(OCC2CCCN(C(=O)c3csc(CN(C)C)n3)C2)cc1 (centres undefined)	14.7
NCc1cccc(NC(=O)CCN2CCOCC2)c1	-8.1
CC(CO)NS(=O)(=O)c1cccc(C(C)C)c1 (centres undefined)	-0.593
Cn1cc(CN(C(=O)c2ccc(O)c(Cl)c2)C2CC2)cn1	10.3
Cc1nonc1CN1CC[C@@](O)(C2CCOCC2)[C@H](C)C1	-6.73
CN(CC(O)C(F)(F)F)C(=O)Nc1cccc(Cn2cccn2)c1 (centres undefined)	-3.22
CN(CCc1ccncc1)c1cnn(C)c(=O)c1Br	-1.01
CC(C)(C)CC(NC(=O)N1CCC(C(N)=O)CC1)C(F)(F)F (centres undefined)	-1.73
Cc1cccc(N2CCN(C(=O)CNCCn3cccn3)CC2)c1	-3.32
Cc1nc2sccn2c1CN(CCCN(C)C)Cc1ccccn1	3.1
O=C(c1cc(C2CC2)n[nH]1)N1C[C@H]2CC[C@](O)(c3ccccc3F)[C@H]2C1	16
Cc1nc2n(n1)CC(Nc1nc(C(F)(F)F)nc3ccccc13)CC2 (centres undefined)	1.51
CCn1cc(S(=O)(=O)NCc2ccnc(-n3ccnc3)c2)cn1	-0.563
CC(C)Cc1noc(CN(C)C2CCS(=O)(=O)C2)n1 (centres undefined)	-4.29
CCC[C@@H]1CN(c2cncc(C(=O)N3CCOCC3)n2)C[C@H]1N(C)C	14.3
Cc1ccccc1-n1ccnc1S(=O)(=O)Cc1nsc(N(C)C)n1	-1.55
CC(=O)N1CCc2c(nc(N(C)C)nc2NCCCn2ccnc2)C1	2.43
COc1ccc(N2CCN(Cc3nc(CSC)no3)C(C)C2=O)cc1 (centres undefined)	4.28
CCCc1nn(Cc2ccc(Br)s2)c(=O)o1	9.29
CCC(C#N)NC(=O)c1sccc1OC (centres undefined)	2.49

Compound	Percent Effect [%]
Cc1noc(C2CCN(Cn3cc(Br)cn3)CC2)n1	18.3
Cc1cc(C(=O)NC2CCN(c3nnc(C)c(C)c3C#N)CC2)no1	-21.4
CN(CCn1cncc1-c1cnc(N2CCOCC2)nc1)C1CCCC1	12.2
CN1CCN(C(=O)C2(S(C)(=O)=O)CCCC2)Cc2ccccc21	-2.88
N#CCCn1cnc2c(Br)cccc2c1=O	-5.95
CN(Cc1cccc(-n2cccn2)c1)Cc1c[nH]cn1	-6.63
COc1c(F)cc(-c2cccc3c2OC(CN)C3)cc1F (centres undefined)	-4.2
O=C(NCC[S+]([O-])Cc1ccccc1)c1ccc2[nH]c(=O)[nH]c2c1 (centres undefined)	13.6
COC(=O)c1ccc(Cn2cccc(C(F)(F)F)c2=O)c(OC)c1	6.82
CN1CCC(Nc2cc(Cl)ccc2OCC(F)(F)F)C1=O (centres undefined)	-5.49
Cc1cc(CC(=O)NC2CCCN(c3ccccc3Cl)C2=O)n[nH]1 (centres undefined)	4.62
CCCNC(=O)c1[nH]nc(C2CC2)c1Br	2.02
Cc1csc(C(=O)N2CC(S(=O)(=O)C3CCCCC3)C2)c1	-2.28
COc1ccc(S(=O)(=O)Nc2cccnc2-n2cncn2)c(C)c1	-5.19
CCCC1COCCN1Cc1ccc(C(=O)O)cc1 (centres undefined)	-3.74
CN(CC(=O)NCC(F)(F)F)Cc1cccc2c1OCCO2	3.65
O=C(NCC(=O)N1CCCCC1)c1sccc1C1CC1	-1.89
COc1ccc(OCc2noc(CN(C)C3CCS(=O)(=O)C3)n2)cc1 (centres undefined)	-2.23
C=C(C)COc1cccc(CNCCc2nc(N)cc(O)n2)c1	3.76

From ChEMBL document CHEMBL3988442, “University of Dundee, Small-Polar-MMV Screening Library” (2021)
